Laboratory results reported in PubChem BioAssay (NCATS).
Values joined by “and” are separate entries in the source; they are usually repeats but may differ in a detail not shown here. Equal entries are not always repeated. Records with an inconclusive call do not appear. Active and inactive are the calls of the source. Unless noted, calls follow the shape of the dose curve; as a rule, active = well fitted curve in the direction sought with a large enough effect; inconclusive = small, poorly fitted or top-dose-only effect, or another doubt; inactive = no such curve, though single readings can be large; an effect the other way counts as inactive or inconclusive.

Tests used:
[1] = qHTS assay for small molecule antagonists of retinoid X receptor alpha signaling (AID 588546; active = well fitted inhibition curve with a large enough effect in the signal ratio, with a control signal flat, not every such curve was filed as active; the % refers to the signal ratio;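 also: cells stimulated with 9-cis-retinoic acid as agonist; % is scaled to controls: 0 for no effect and ±100 for the full control effect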); settings: HEK293T RXRa-UAS-bla, beta-lactamase ratio, antagonist mode; measured here: W530 green channel, cytotoxicity proxy
How it was run: (§1)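 Beta-lactamase reporter inhibition, read as CCF4 fluorescence ratio (ex 405, em 460/530 nm) after 2 h at RT. HEK293T UAS-bla cells, 2500/well, were stimulated with 9-cis-RA at 500 or 100 nM final alongside test compound for 18 h at 37 C.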

[2] = biological target: Retinoic acid receptor RXR-alpha (Homo sapiens) (UniProt P19793); experiment: as above; settings: HEK293T RXRa-UAS-bla, beta-lactamase ratio, antagonist mode
How it was run: as §1

[3] = biological target: Thyroid hormone receptor beta (Homo sapiens) (UniProt P10828); experiment: qHTS assay for small molecule antagonists of thyroid hormone receptor beta signaling (AID 588547; active = well fitted inhibition curve with a large enough effect in the signal ratio, with a control signal flat, not every such curve was filed as active; the % refers to the signal ratio;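 also: cells stimulated with 0.4 nM T3 agonist during compound exposure; % is scaled to controls: 0 for no effect and ±100 for the full control effect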); settings: TR-UAS-bla HEK293, beta-lactamase ratio, antagonist mode, 18 h
How it was run: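 TR-UAS-bla GripTite HEK293 cells in 2% charcoal/dextran FBS medium; compounds 0.59 nM to 92 uM with T3 at 0.4nM final, 18 h at 37 C. Beta-lactamase read by CCF4 fluorescence (460/530 nm); Hill fits gave IC50 and efficacy.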

[4] = biological target: Voltage-gated inwardly rectifying potassium channel KCNH2 (Homo sapiens) (UniProt Q12809); experiment: qHTS Assay for Small Molecule Inhibitors of the Human hERG Channel Activity (AID 588834); settings: U2OS BacMam hERG, FluxOR thallium flux fluorescence; series mostly up to 46.1 µM;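 also: top concentration of the series differs between compounds; % is scaled to controls: 0 for no effect and ±100 for the full control effect; lower thallium flux fluorescence means stronger hERG block; nearly all actives have a fitted effect of over 50% in size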
How it was run: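 Step 1: BacMam hERG transduction of U2OS, 4 hrs RT. Step 2: overnight 37 °C, plate 2000 cells/well, 4 hr. Step 3: FluxOR load, compound 10 min, stimulate, read fluorescence.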

[5] = biological target: Luciferin 4-monooxygenase (Photinus pyralis) (UniProt P08659); experiment: Biochemical firefly luciferase enzyme assay for NPC (AID 624030);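 also: purified P. pyralis luciferase at 10 nM with luciferin and ATP substrate; 0% = DMSO and -100% = full luciferase inhibition by PTC124 control; nearly all actives have a fitted effect of over 70% in size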; settings: purified P. pyralis luciferase, luminescence, 5 min; series mostly up to 58.6 µM
How it was run: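 Purified P. pyralis luciferase at 10 nM in 50 mM Tris Acetate (final), luminescence read within 5 minutes of enzyme addition to compounds. Activity normalised to PTC124 versus DMSO; concentration-response curves classed by r2, magnitude and activity.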

[6] = S16 Schwann cell viability assay (CellTiter-Glo assay) (AID 624031); settings: S16 rat Schwann cells viability, 24 h; series mostly up to 57.5 µM;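 also: native untransfected S16 rat Schwann cells; cellular ATP luminescence as a viability measure; plate controls were DMSO-treated cells for no effect and cell-free wells for full effect; nearly all actives have a fitted effect of over 70% in size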
How it was run: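 Concentration-effect curves come from CellTiter-Glo luminescence of S16 rat Schwann cells after 24 h compound exposure. Each reading was normalized to DMSO wells (0%) and wells without cells, and curves were ranked by r2 and response magnitude.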

[7] = S16 Schwann cell PMP22 intronic element firefly luciferase assay (AID 624032); settings: S16 rat Schwann cells, PMP22 element FLuc, 24 h; series mostly up to 57.5 µM;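 also: plate controls were DMSO for no effect and PTC124 positive control mean for full effect; nearly all actives have a fitted effect of over 30% in size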
How it was run: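 Rat S16 Schwann cells stably carrying firefly luciferase driven by a PMP22 intronic element, in 10% FBS, treated 24 h at 37 C. ONE-Glo luminescence normalized to PTC124 control and DMSO (0%); curves classed by r2, magnitude and activity.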

[8] = S16 Schwann cell PMP22 intronic element beta-lactamase assay (AID 624044; calls by dose curve;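 also: 0% = DMSO and -100% = potassium clavulanate positive control; nearly all actives have a fitted effect of over 15% in size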); settings: S16 rat Schwann cells, PMP22 element beta-lactamase FRET, 24 h; ratio activity, negative = inhibition: at 38.3 µM (top of the series) unless noted
How it was run: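 Beta-lactamase reporter under a PMP22 intronic regulatory element in stable S16 rat Schwann cells; 24 h compound exposure. 460 nm blue signal normalized between DMSO (0%) and potassium clavulanate, with 535 nm FRET tracking viability; curves classed by r2 and response.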

[9] = biological target: Glutaminase kidney isoform, mitochondrial (Homo sapiens) (UniProt O94925); experiment: qHTS for Inhibitors of Glutaminase (GLS): LOPAC Validation (AID 624146); settings: glutaminase enzyme activity inhibition; also: potency is read from the fitted curve at half-maximal effect; nearly all actives have a fitted effect of over 60% in size
How it was run: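 Glutamate formation by hKGA was monitored fluorometrically using coupled glutamate oxidase, HRP and Amplex Red. Substrate was added as 1 mM L-glutamine solution; incubation was 30 min at RT after an initial read.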

[10] = qHTS of Trypanosoma Brucei Inhibitors: LOPAC Validation (AID 624147); settings: purified enzyme assay, luminescence, 45 min; series mostly up to 57.5 µM; also: 0% is about no effect
How it was run: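 Assay buffer: 50 mM TEA pH 7.2, 100 mM KCl, 10 mM MgCl2, 0.05% BSA, 0.01% Tween-20. Pyruvate kinase from T. brucei plus substrate met compound, then ADP (130 uM final). Luminescence was read post 45 min RT.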

Chain of Retinoic acid receptor RXR-alpha (Homo sapiens) (P19793 whole entry, looked up): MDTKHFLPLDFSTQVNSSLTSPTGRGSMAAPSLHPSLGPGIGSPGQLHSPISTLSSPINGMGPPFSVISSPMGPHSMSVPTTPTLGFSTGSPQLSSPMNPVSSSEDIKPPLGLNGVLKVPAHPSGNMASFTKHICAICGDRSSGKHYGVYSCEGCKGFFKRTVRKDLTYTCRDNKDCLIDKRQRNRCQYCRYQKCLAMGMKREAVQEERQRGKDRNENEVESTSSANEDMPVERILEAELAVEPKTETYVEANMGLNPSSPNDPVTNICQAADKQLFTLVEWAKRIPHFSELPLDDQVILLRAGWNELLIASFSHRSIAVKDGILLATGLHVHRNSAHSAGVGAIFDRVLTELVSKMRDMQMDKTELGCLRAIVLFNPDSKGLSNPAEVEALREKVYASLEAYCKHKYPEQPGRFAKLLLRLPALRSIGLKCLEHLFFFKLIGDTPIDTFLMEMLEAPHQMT
Chain of Luciferin 4-monooxygenase (Photinus pyralis) (P08659 whole entry, looked up): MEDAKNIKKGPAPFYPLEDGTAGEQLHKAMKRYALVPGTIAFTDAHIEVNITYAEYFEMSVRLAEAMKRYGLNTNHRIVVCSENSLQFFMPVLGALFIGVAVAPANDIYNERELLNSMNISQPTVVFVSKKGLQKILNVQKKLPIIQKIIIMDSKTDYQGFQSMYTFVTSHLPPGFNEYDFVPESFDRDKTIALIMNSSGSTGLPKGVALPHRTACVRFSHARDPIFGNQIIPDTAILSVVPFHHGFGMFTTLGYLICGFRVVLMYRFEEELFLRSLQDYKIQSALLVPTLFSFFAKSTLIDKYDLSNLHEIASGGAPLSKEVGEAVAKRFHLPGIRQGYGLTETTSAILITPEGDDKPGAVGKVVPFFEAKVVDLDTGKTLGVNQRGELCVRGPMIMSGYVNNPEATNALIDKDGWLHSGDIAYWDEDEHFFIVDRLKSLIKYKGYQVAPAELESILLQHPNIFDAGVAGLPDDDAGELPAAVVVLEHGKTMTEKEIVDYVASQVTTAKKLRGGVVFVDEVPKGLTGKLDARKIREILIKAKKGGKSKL
Chain of Thyroid hormone receptor beta (Homo sapiens) (P10828 whole entry, looked up): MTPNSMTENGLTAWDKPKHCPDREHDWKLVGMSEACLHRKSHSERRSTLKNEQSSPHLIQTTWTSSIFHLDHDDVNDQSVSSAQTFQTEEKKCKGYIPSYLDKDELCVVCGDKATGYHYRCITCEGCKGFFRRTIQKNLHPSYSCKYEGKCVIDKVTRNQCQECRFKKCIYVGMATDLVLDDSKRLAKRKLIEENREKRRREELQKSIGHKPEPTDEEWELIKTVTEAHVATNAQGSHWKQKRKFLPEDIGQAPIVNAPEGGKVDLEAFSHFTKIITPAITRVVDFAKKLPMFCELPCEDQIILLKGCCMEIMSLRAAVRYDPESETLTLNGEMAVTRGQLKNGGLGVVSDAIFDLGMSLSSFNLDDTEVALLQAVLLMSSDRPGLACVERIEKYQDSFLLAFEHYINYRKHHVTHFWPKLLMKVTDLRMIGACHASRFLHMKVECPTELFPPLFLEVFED
Chain of Voltage-gated inwardly rectifying potassium channel KCNH2 (Homo sapiens) (Q12809 whole entry, looked up): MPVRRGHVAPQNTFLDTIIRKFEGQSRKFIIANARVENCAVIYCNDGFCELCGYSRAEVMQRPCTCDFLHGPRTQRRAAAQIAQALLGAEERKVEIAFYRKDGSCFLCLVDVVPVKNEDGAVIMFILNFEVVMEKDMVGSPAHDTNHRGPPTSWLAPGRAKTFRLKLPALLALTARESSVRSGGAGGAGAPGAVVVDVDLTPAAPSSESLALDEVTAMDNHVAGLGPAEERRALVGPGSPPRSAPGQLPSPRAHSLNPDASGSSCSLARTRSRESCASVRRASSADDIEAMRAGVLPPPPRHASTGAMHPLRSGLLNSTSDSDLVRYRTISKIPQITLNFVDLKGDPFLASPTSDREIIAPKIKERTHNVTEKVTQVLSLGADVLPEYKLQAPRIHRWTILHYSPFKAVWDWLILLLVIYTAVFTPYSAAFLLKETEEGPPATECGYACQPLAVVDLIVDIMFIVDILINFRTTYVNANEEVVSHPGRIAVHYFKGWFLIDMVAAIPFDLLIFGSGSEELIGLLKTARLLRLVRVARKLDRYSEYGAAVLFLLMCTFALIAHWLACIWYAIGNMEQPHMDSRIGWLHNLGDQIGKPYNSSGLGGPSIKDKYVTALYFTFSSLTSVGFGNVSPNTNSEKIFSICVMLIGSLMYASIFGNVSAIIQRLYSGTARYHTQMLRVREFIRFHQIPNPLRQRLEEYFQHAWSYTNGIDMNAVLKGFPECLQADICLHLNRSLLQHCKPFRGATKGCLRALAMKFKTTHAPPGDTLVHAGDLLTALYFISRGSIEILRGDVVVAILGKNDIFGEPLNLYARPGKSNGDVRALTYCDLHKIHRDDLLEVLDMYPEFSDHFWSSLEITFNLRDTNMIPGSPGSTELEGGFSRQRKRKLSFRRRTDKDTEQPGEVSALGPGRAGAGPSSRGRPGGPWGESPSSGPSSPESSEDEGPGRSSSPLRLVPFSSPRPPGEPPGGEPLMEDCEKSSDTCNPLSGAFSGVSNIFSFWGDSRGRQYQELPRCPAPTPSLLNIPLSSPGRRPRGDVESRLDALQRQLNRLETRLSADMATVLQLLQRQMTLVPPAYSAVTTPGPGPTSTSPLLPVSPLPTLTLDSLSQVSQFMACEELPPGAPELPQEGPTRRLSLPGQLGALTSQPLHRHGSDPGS
Chain of Glutaminase kidney isoform, mitochondrial (Homo sapiens) (O94925 whole entry, looked up, canonical isoform): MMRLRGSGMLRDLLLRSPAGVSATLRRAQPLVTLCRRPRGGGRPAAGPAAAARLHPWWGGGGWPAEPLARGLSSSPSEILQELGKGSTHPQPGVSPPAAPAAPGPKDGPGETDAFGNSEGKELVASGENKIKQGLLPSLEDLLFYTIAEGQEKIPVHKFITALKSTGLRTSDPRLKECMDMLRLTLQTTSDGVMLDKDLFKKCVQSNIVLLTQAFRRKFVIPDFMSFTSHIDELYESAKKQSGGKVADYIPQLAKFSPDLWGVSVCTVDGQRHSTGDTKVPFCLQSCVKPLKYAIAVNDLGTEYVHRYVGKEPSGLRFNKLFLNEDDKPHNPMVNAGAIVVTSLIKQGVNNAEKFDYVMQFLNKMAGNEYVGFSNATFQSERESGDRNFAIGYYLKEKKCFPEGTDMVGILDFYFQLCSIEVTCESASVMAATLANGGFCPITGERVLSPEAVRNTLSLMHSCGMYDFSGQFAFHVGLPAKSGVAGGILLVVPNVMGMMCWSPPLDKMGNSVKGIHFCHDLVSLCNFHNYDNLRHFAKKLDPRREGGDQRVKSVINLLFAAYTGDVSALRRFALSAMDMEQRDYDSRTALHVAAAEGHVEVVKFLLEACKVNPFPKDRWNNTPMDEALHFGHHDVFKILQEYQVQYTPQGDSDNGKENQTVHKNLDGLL

## CC[C@H]1OC(=O)[C@H](C)[C@@H](O[C@H]2C[C@@](C)(OC)[C@@H](O)[C@H](C)O2)[C@H](C)[C@@H](O[C@@H]2O[C@H](C)C[C@H](N(C)C)[C@H]2O)[C@](C)(O)C[C@@H](C)CN(C)[C@H](C)[C@@H](O)[C@]1(C)O
[1]
  max response: 13.1%
[2]
  max response: -8.56% (inactive)
[3]
  activity change % (negative = inhibition): -2.15% (inactive)
[4]
  Potency: inactive
[5]
  Potency: inactive
[6]
  Potency: inactive

## CC(C)O
[1]
  max response: -15.1%
[2]
  max response: 36.2% (inactive)
[3]
  activity change % (negative = inhibition): -11% (inactive)
[4]
  Potency: inactive
[5]
  Potency: inactive
[6]
  Potency: inactive
[7]
  Potency: inactive
[8]
  ratio activity, negative = inhibition: -7.58% (inactive)

## Cc1ccc(S(=O)(=O)O)cc1C
[1]
  max response: -21.8%
[2]
  max response: 10.6% (inactive)
[3]
  activity change % (negative = inhibition): -0.818% (inactive)
[5]
  Potency: inactive
[6]
  Potency: inactive
[7]
  Potency: inactive

## c1ccc2ccccc2c1
[1]
  max response: -9.07% and -13.7%
[2]
  max response: 0.585% (inactive) and 18.2% (inactive)
[3]
  activity change % (negative = inhibition): 2.25% (inactive) and -17.5% (inactive)
[4]
  Potency: inactive
[5]
  Potency: inactive
[6]
  Potency: inactive
[7]
  Potency: inactive

## CN(CCO)CC(O)Cn1cnc2c1c(=O)n(C)c(=O)n2C (stereo unspecified) (tested in a mixture with another compound)
[1]
  max response: -4.33%
[2]
  max response: -3.95% (inactive)
[3]
  activity change % (negative = inhibition): 12.1% (inactive)
[4]
  Potency: inactive
[5]
  Potency: inactive
[6]
  Potency: inactive
[7]
  Potency: inactive
[8]
  ratio activity, negative = inhibition: 1.27% (inactive)

## C[Si](C)(C)O[Si](C)(C)C
[1]
  max response: -6.12%
[2]
  max response: -23.1% (inactive)
[3]
  activity change % (negative = inhibition): 22.8% (inactive)
[5]
  Potency: inactive
[6]
  Potency: inactive
[7]
  Potency: inactive
[8]
  ratio activity, negative = inhibition: -0.118% (inactive)

## CO
[1]
  max response: -6.65%
[2]
  max response: -0.242% (inactive)
[3]
  activity change % (negative = inhibition): 0.348% (inactive)
[4]
  Potency: inactive
[5]
  Potency: inactive
[6]
  Potency: inactive
[7]
  Potency: inactive
[8]
  ratio activity, negative = inhibition: 1.83% (inactive)

## OCCOCCOCCO
[1]
  max response: -16.7% and -5.33%
[2]
  max response: 0.587% (inactive) and -7.45% (inactive)
[4]
  Potency: inactive
[5]
  Potency: inactive
[6]
  Potency: inactive
[7]
  Potency: inactive

## OCc1ccccc1
[1]
  max response: -9.58%
[2]
  max response: -2.03% (inactive)
[3]
  activity change % (negative = inhibition): -15.9% (inactive)
[4]
  Potency: inactive
[5]
  Potency: inactive
[6]
  Potency: inactive
[7]
  Potency: inactive

## Oc1ccc(/C=C/c2cc(O)cc(O)c2)cc1
[1]
  max response: 8.43%
[2]
  max response: -15.1% (inactive)
[3]
  activity change % (negative = inhibition): 0.49% (inactive) and -24.4% (inactive)
[4]
  Potency: inactive
[9]
  Potency: 5.01 µM (active)
[10]
  outcome: inactive

## OCC(O)CO
[1]
  max response: -6.53% and 10.4%
[2]
  max response: 0.797% (inactive) and 12.5% (inactive)
[3]
  activity change % (negative = inhibition): -5.42% (inactive) and 3.32% (inactive)
[4]
  Potency: inactive
[5]
  Potency: inactive
[8]
  ratio activity, negative = inhibition: 2.96% (inactive)

## CCCCC(CC)COS(=O)(=O)O (stereo unspecified)
[1]
  max response: -15.9%
[2]
  max response: 7.69% (inactive)
[3]
  activity change % (negative = inhibition): 9.71% (inactive)
[4]
  Potency: inactive
[5]
  Potency: inactive
[6]
  Potency: inactive
[7]
  Potency: inactive

## NCCO/C=C/[C@H](N)C(=O)O
[1]
  max response: -8.31%
[2]
  max response: -9.4% (inactive)
[3]
  activity change % (negative = inhibition): 19.7% (inactive)
[4]
  Potency: inactive
[5]
  Potency: inactive
[6]
  Potency: inactive
[7]
  Potency: inactive

## CO/N=C(/C(=O)N[C@@H]1C(=O)N2C(C(=O)O)=C(COC(N)=O)CS[C@H]12)c1ccco1
[1]
  max response: -0.122%
[2]
  max response: -5.55% (inactive)
[3]
  activity change % (negative = inhibition): -0.0158% (inactive)
[4]
  Potency: inactive
[5]
  Potency: inactive
[6]
  Potency: inactive
[7]
  Potency: inactive
[8]
  ratio activity, negative = inhibition: 0.236% (inactive)

## C[C@H](CCC(=O)O)[C@H]1CC[C@H]2[C@@H]3[C@H](O)C[C@@H]4C[C@H](O)CC[C@]4(C)[C@H]3C[C@H](O)[C@]12C
[1]
  max response: 8.31%
[2]
  max response: -12.8% (inactive)
[3]
  activity change % (negative = inhibition): 5.64% (inactive)
[4]
  Potency: inactive
